Some test systems named below: NCI-H23 lung; NCI-H226 lung; NCI-H322M lung; HOP-62 NSCLC; NCI-H460 lung; NCI-H522 lung; A549/ATCC NSCLC; 786-0 renal; COLO 205 colon; DU-145 prostate; K-562 leukemia; MALME-3M melanoma; MDA-MB-231 breast; RXF 393 renal; SF-268 CNS; SF-295 CNS; SF-539 CNS; UACC-257 melanoma; M14 melanoma.
What all share (experiment): NCI-60 one-dose screen, 48 h (100 = growth as untreated, 0 = no growth, -100 = all killed)
Conditions in all cases: 10 µM unless noted

This is part of a sample that, as a whole, favours compounds with a hit. Of some 83,000 tested, about 20% had one in any assay.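 For each line, cells grew in 96-well plates with the test compound present at a single concentration for 48 hours.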 Values without a mark were called inactive. Calls of active or inactive are those of the source. How the source made its calls: active means growth percent below 10; inactive means the rest.

Regarding `Nc1cc(C(=O)O)cc(C(=O)O)c1`, the growth in the experiment with NCI-H23 lung was 108%; in the experiment with NCI-H226 lung, 108%; with NCI-H322M lung it was 102%; in the experiment with HOP-62 NSCLC it was 98.1%; in the experiment with NCI-H460 lung, 112%; in the experiment on NCI-H522 lung it was 91%. For the same molecule, the growth is 108% in the experiment with A549/ATCC NSCLC; 96.8% in the experiment with 786-0 renal; 99% in the experiment on COLO 205 colon; 145% with DU-145 prostate; 96.6% in the experiment on K-562 leukemia; 92.8% in the experiment with MALME-3M melanoma. The growth in the experiment on MDA-MB-231 breast was 102%; in the experiment with RXF 393 renal, 128%; with SF-268 CNS it was 115%; in the experiment on SF-295 CNS, 113%; with SF-539 CNS, 103%; in the experiment on UACC-257 melanoma, 110%. In the experiment with M14 melanoma, the growth is 98.9%.
Turning to `CCCCCCCCCCCC1=NC(C)(C)CN1C(C)C`, the growth in the experiment on NCI-H23 lung was 49.8%; with NCI-H226 lung, 89.1%; with NCI-H322M lung, 97.7%; with HOP-62 NSCLC, 54.6%; in the experiment with NCI-H460 lung, 50.4%; in the experiment with NCI-H522 lung, 43%. For the same molecule, the growth in the experiment with A549/ATCC NSCLC was 61.1%; in the experiment on 786-0 renal it was 54.5%; with COLO 205 colon, -53.7% (active); in the experiment with DU-145 prostate, 68.9%; in the experiment on MALME-3M melanoma, 59.8%; with MDA-MB-231 breast, 53.7%. Also, the growth is 5.65% (active) with RXF 393 renal; 71.9% in the experiment on SF-268 CNS; 62.6% with SF-295 CNS; 55.6% in the experiment on SF-539 CNS; -9.06% (active) in the experiment on UACC-257 melanoma.
Take `CCN(CC)c1cc(C)c(Cc2c(OC)ccc3ccccc23)cc1C`: the growth in the experiment with NCI-H23 lung was 93.7%; in the experiment with NCI-H226 lung, 92.3%; in the experiment on NCI-H322M lung, 96.9%; in the experiment on HOP-62 NSCLC it was 85%; with NCI-H460 lung, 95.1%; in the experiment with NCI-H522 lung it was 74.7%. Further, the growth is 82.8% in the experiment with A549/ATCC NSCLC; 100% in the experiment on 786-0 renal; 96.7% in the experiment on COLO 205 colon; 105% in the experiment with DU-145 prostate; 84.7% in the experiment with K-562 leukemia; 102% in the experiment with MALME-3M melanoma. Moreover, the growth was 98.6% in the experiment on MDA-MB-231 breast; 101% in the experiment with RXF 393 renal; 95.7% in the experiment with SF-268 CNS; 103% in the experiment on SF-295 CNS; 103% in the experiment on SF-539 CNS; 96.8% in the experiment on UACC-257 melanoma. Further, in the experiment on M14 melanoma, the growth was 90.8%.
With `OCCN(CCO)c1ccc2ccccc2c1`, the growth in the experiment on NCI-H23 lung is 101%; with NCI-H226 lung it was 103%; with NCI-H322M lung, 93.6%; in the experiment with HOP-62 NSCLC it was 90.6%; with NCI-H460 lung, 107%; with NCI-H522 lung, 73.4%. Also, the growth was 97.7% in the experiment with A549/ATCC NSCLC; 111% in the experiment with 786-0 renal; 106% in the experiment with COLO 205 colon; 103% in the experiment on DU-145 prostate; 106% in the experiment with K-562 leukemia; 102% in the experiment on MALME-3M melanoma. Also, the growth in the experiment with MDA-MB-231 breast was 108%; in the experiment on RXF 393 renal, 125%; in the experiment with SF-268 CNS, 96.8%; with SF-295 CNS, 98.9%; with SF-539 CNS, 96.7%; in the experiment with UACC-257 melanoma, 110%. For the same molecule, the growth with M14 melanoma was 90.7%.
Take `O=C1OCC2=C1C(c1ccccc1)c1cc3c(cc1N2CCO)CCC3` (centres undefined): the growth is -0.519% (active) in the experiment on NCI-H23 lung; 27% in the experiment with NCI-H226 lung; 34.2% in the experiment with NCI-H322M lung; 20.9% with HOP-62 NSCLC; -37.3% (active) in the experiment with NCI-H460 lung; -31.4% (active) in the experiment on NCI-H522 lung. Further, the growth in the experiment with A549/ATCC NSCLC was 34.6%; with 786-0 renal, 8.65% (active); in the experiment on COLO 205 colon, -81.7% (active); with DU-145 prostate, 2.03% (active); in the experiment with MALME-3M melanoma, 50.2%; with MDA-MB-231 breast, 16.4%. The growth with RXF 393 renal is 11%; in the experiment on SF-268 CNS, 39.2%; with SF-295 CNS, -21.8% (active); in the experiment with SF-539 CNS, -50.5% (active); in the experiment on UACC-257 melanoma, 61.7%; with M14 melanoma, -15.1% (active).
Turning to `CCOCCNc1ccc(S(=O)(=O)c2ccc(N)cc2)cc1N`, the growth was 92.5% in the experiment on NCI-H23 lung; 94.6% with NCI-H226 lung; 101% in the experiment on NCI-H322M lung; 110% in the experiment on HOP-62 NSCLC; 109% with NCI-H460 lung; 96% in the experiment with NCI-H522 lung. Also, the growth in the experiment on A549/ATCC NSCLC is 91.5%; in the experiment with 786-0 renal, 108%; with COLO 205 colon, 110%; with DU-145 prostate it was 119%; in the experiment with K-562 leukemia, 107%; in the experiment with MALME-3M melanoma it was 109%. Moreover, the growth is 118% with MDA-MB-231 breast; 130% in the experiment with RXF 393 renal; 97.1% with SF-268 CNS; 96.2% in the experiment on SF-295 CNS; 109% in the experiment on SF-539 CNS; 92.8% in the experiment with UACC-257 melanoma. For the same molecule, the growth in the experiment with M14 melanoma is 112%.
Turning to `O=C(/C=C/c1ccccc1)c1c[nH]c2ccccc2c1=O`, the growth is 9.55% (active) with NCI-H23 lung; 8.22% (active) with NCI-H226 lung; -7.62% (active) in the experiment with NCI-H322M lung; 23.6% in the experiment on HOP-62 NSCLC; -32.8% (active) with NCI-H460 lung; 0.426% (active) with NCI-H522 lung. Moreover, the growth was 3.17% (active) in the experiment on A549/ATCC NSCLC; 4.48% (active) in the experiment with 786-0 renal; 0.617% (active) in the experiment with COLO 205 colon; 7.22% (active) in the experiment with DU-145 prostate; 11.1% in the experiment on K-562 leukemia; 43.6% in the experiment with MALME-3M melanoma. Moreover, the growth with MDA-MB-231 breast is -1.53% (active); in the experiment with RXF 393 renal, 18.1%; in the experiment with SF-268 CNS, -14.1% (active); in the experiment with SF-295 CNS, -51.7% (active); in the experiment with SF-539 CNS, -24.5% (active); with UACC-257 melanoma it was 58.9%. Moreover, in the experiment on M14 melanoma, the growth is -24% (active).
For the molecule `CCN(CC)CCNC(=O)C(F)(F)C(F)(F)C(F)(F)F`, the growth in the experiment with NCI-H23 lung is 114%; with NCI-H226 lung it was 93.7%; in the experiment on NCI-H322M lung, 114%; with HOP-62 NSCLC, 95.6%; in the experiment on NCI-H460 lung, 111%; in the experiment on NCI-H522 lung it was 110%. Besides, the growth with A549/ATCC NSCLC was 104%; with 786-0 renal it was 87.2%; in the experiment on COLO 205 colon it was 102%; in the experiment with DU-145 prostate it was 115%; in the experiment with K-562 leukemia it was 109%; in the experiment with MALME-3M melanoma, 124%. Moreover, the growth is 104% in the experiment with MDA-MB-231 breast; 98% in the experiment on RXF 393 renal; 103% in the experiment on SF-268 CNS; 101% in the experiment with SF-295 CNS; 90.7% with SF-539 CNS; 111% with UACC-257 melanoma. In addition, the growth with M14 melanoma is 97.7%.

Values taken from PubChem BioAssay (NCI).
